Measured values published in PubChem BioAssay.
Activity calls are given as the source filed them.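 The calls were made as follows, unless noted: active = inhibition at or above 50% at 10 µM; inactive = inhibition below 50%.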 Where a SMILES comes first, the peptide text is derived from it. The star is where a group is joined. Boc = CC(C)(C)OC(=O)*

Key:
[1] = inhibitors of TNFa-induced NFkB p65 translocation, primary screen, imaging, HUVEC, MLSMR starter and 10KST1 sets (AID 438;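 active = inhibition above 20% together with a positive visual image hit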;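 also: compound added about 3h40 before a 20 min TNFalpha stimulation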;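 as to inhibition: signal is the nuclear over cytoplasmic p65 intensity ratio per well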); conditions: HUVEC TNFa-induced p65 nuclear translocation; cell count: measured here: nuclei count (cytotoxicity indicator), at 2.08 µM; inhibition: at 2 µM, stronger effect = higher value, 0% TNFa-plus-vehicle, 100% no-TNFa wells
[2] = reduction of polyQ htt aggregates in cells – imaging, exon1htt(103Q)mCFP cells, high-content imaging, primary screen (AID 483;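 active = visual image review flags a hit and inhibition of aggregation exceeds 20%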;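 also: compound exposure lasted 3 days before fixation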;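 as to nuclei count: percent of the per-plate median nuclei count of sample wells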); conditions: exon1htt(103Q)mCFP cell line, aggregate imaging, at 2 µM; inhibition of aggregation: stronger effect = higher value; nuclei count: measured here: cell count, toxicity
[3] = endothelial E-selectin expression blockers – imaging, HUVEC, immunofluorescence, MLSMR starter and 10KST1 sets, primary screen (AID 487;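 active = visually confirmed hit in the image check and inhibition above 20%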;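 as to inhibition: signal is fraction of cell area covered by stained E-selectin grains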;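 as to nuclei count: 100% = median nuclei count of all wells on the same plate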); conditions: HUVEC TNFalpha-induced E-selectin immunofluorescence imaging, at 2 µM; inhibition: stronger effect = higher value; nuclei count: measured here: cell number, toxicity
[4] = molecular target: Voltage-gated potassium channel subunit beta-2 (Rattus norvegicus) (UniProt P62483); experiment: inhibitors of rat Kvbeta2 reductase activity – biochemical, NADPH fluorescence, primary screen (AID 622;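 active = fluorescence slope higher than the sample average by over 3 SD, cut at about -0.22 in these data, passing the limit was not always enough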;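 also: slope of raw intensity against log time taken from 70 to 1610 s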); conditions: recombinant KvBeta, 4-cyanobenzaldehyde reduction, at 10 µM, stronger effect = higher value
[5] = molecular target: Voltage-gated potassium channel subunit beta-2 (Rattus norvegicus) (UniProt P62483); experiment: enhancers of rat Kvbeta2 NADPH turnover – biochemical, NADPH fluorescence, primary screen (AID 623;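 active = NADPH fluorescence slope more negative than the mean of all samples by about 3 SD, 99.7% confidence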;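 also: fluorescence intensity change per second fitted from 20 to 320 s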); conditions: Recombinant KvBeta, NADPH fluorescence decrease slope, 10 min; at 10 µM; stronger effect = lower value
[6] = molecular target: Alpha-2C adrenergic receptor (Homo sapiens) (UniProt P18825); experiment: compounds altering alpha2C-coupled GIRK flux – cell-based, HEK293 alpha2C/GIRK1/2, thallium flux, primary screen (AID 624;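 active = fluorescence slope after compound addition differing from the mean of all screened samples at 99.7% confidence, in either direction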;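 also: slope of fluorescence ratio to pre-addition baseline per second over 15 to 24 s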); conditions: thallium flux BTC fluorescence, at 10 µM, actives lie on both sides
[7] = blockers of RIG-like receptor reporter activation – cell-based, Sendai virus stimulus, luciferase, 10K MLSCN set, TLR/RLR signaling modifier project, primary screen (AID 602276); conditions: HEK293 RL24 IRF3 luciferase reporter, at 10 µM, stronger effect = higher value;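 also: firefly luciferase from ISG56 promoter only with Renilla not read in this screen; 0% = Sendai virus plus DMSO and 100% = medium plus DMSO without virus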
[8] = TLR3 IRF3 reporter activation blockers – cell-based, poly I:C stimulus, luciferase, 10K MLSCN set, primary screen (AID 602277;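 active = inhibition of the reporter signal at or above 50%; inactive = inhibition below 50%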); conditions: HEK293-TLR3 RL24 IRF3 luciferase reporter, at 10 µM, stronger effect = higher value

Alpha-2C adrenergic receptor (Homo sapiens), sequence (P18825 whole entry, looked up): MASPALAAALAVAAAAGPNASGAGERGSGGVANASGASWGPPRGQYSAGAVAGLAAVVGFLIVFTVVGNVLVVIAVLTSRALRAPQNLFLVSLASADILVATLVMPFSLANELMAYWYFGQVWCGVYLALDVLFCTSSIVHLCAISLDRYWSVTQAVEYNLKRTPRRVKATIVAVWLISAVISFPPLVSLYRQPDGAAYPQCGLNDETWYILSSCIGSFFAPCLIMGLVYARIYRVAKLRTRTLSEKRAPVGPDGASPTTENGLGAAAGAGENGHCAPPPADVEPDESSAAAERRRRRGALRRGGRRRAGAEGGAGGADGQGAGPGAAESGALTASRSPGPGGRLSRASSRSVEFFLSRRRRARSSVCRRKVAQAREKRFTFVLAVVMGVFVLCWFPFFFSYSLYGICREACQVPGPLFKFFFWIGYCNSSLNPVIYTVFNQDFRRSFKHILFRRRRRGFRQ
Voltage-gated potassium channel subunit beta-2 (Rattus norvegicus), sequence (P62483 whole entry, looked up): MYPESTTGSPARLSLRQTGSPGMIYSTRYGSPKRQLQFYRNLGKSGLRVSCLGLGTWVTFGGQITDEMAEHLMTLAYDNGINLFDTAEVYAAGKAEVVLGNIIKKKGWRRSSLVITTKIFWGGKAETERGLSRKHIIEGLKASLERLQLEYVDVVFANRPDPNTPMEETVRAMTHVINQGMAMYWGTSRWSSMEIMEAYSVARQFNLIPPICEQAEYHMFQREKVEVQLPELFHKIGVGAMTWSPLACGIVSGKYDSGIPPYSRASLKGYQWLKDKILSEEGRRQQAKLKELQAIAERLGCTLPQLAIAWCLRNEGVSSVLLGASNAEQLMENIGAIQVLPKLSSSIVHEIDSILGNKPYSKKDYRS

Structure (SMILES) | cell count [1] | inhibition [1] | inhibition of aggregation [2] | nuclei count [2] | inhibition [3] | nuclei count [3] | fluorescence slope [4] | NADPH fluorescence slope [5] | slope [6] | inhibition [7] | inhibition [8]
Cc1cc(C)nc(NC(=O)c2cnc3sccn3c2=O)n1 | 650 | -14% (inactive) | 18.2% (inactive) | 84.7% | -14.9% (inactive) | 110% | -0.528 (inactive) | -3.1e-05 (inactive) | 0.00661 (inactive) | 17.6% (inactive) | 47.4% (inactive)
CC1CCN(C(=O)CSCC(=O)Nc2nc(-c3cccs3)cs2)CC1 | 734 | -3.4% (inactive) | 17.8% (inactive) | 94.3% | -38.7% (inactive) | 114% | -0.495 (inactive) | -1.9e-05 (inactive) | 0.00893 (inactive) | 4.81% (inactive) | -0.513% (inactive)
COCCOC(=O)C1=C(C)NC(=O)CC1c1cc2c(cc1Br)OCO2 (configuration not stated) | 424 | 4.1% (inactive) | 16.1% (inactive) | 104% | -12.8% (inactive) | 95.1% | -0.395 (inactive) | -2.8e-05 (inactive) | 0.0043 (inactive) | 17.3% (inactive) | 16.1% (inactive)
CC(C)C(C(=O)Nc1ccc2c(c1)OCCO2)N1C(=O)c2ccccc2C1=O (configuration not stated) | 552 | -4.3% (inactive) | 7% (inactive) | 104% | -63.7% (inactive) | 147% | -0.3 (inactive) | 1.8e-07 (inactive) | 0.00511 (inactive) | 2.16% (inactive) | 12.8% (inactive)
Cc1oc2cc3c(C(=O)OCCN(C)C)c(C)oc3cc2c1C(=O)OCCN(C)C | 445 | -6% (inactive) | -22.9% (inactive) | 95.2% | -44.7% (inactive) | 92.4% | -0.412 (inactive) | -3.3e-05 (inactive) | 0.00351 (inactive) | 48.3% (inactive) | 99.1% (active)
CC1=C(C(=O)OCc2ccccc2)C(c2ccc(C)o2)C2=C(CCCC2=O)N1 (configuration not stated) | 745 | 1.9% (inactive) | 14.6% (inactive) | 101% | 29.9% (inactive) | 97% | -0.466 (inactive) | -3.8e-05 (inactive) | 0.00603 (inactive) | 2.43% (inactive) | 15.6% (inactive)
COc1ccc(C2CC(c3ccc(OC)cc3)n3nc(N)nc3N2)cc1 (configuration not stated) | 595 | 6.1% (inactive) | -5.1% (inactive) | 99.7% | 28.5% (inactive) | 102% | -0.595 (inactive) | -3.1e-05 (inactive) | 0.00691 (inactive) | 6.72% (inactive) | 20.7% (inactive)
CN=C(Nc1cc(C)nn1-c1ccccc1)c1ccccc1 | 455 | 0.5% (inactive) | -5.8% (inactive) | 114% | 23% (inactive) | 90.5% | -0.519 (inactive) | -2.6e-05 (inactive) | 0.00474 (inactive) | 12.8% (inactive) | 17.1% (inactive)
O=C(NCc1cccs1)C1CCN(S(=O)(=O)c2cccs2)CC1 | 353 | 4.5% (inactive) | 0.9% (inactive) | 99.2% | -13.4% (inactive) | 120% | -0.619 (inactive) | -1.4e-05 (inactive) | 0.00617 (inactive) | 7.22% (inactive) | 15% (inactive)
O=C(Nc1nc2c(s1)CCc1ccccc1-2)c1cccs1 | 637 | -3.6% (inactive) | -9.4% (inactive) | 115% | 30.8% (inactive) | 86.1% | -0.361 (inactive) | 1.5e-05 (inactive) | 0.00613 (inactive) | 12.8% (inactive) | -8.29% (inactive)
CC(NC(=O)OC(C)(C)C)C(=O)N1CCCC1C(=O)NC(Cc1ccccc1)C(N)=O (stereo not drawn) (Boc-Ala-Pro-Phe-NH2; configuration not given here) | 220 | 9.7% (inactive) | -15.1% (inactive) | 85.5% | -30.7% (inactive) | 93.1% | -0.498 (inactive) | -3.8e-06 (inactive) | 0.00536 (inactive) | 19.8% (inactive) | 22.4% (inactive)
COc1cc2cc(C(c3nnnn3C3CCCC3)N(C)C3CCCCC3)c(=O)[nH]c2cc1OC (configuration not stated) | 537 | -13.2% (inactive) | -34.3% (inactive) | 100% | -15.9% (inactive) | 108% | -0.465 (inactive) | -2e-05 (inactive) | 0.007 (inactive) | 12.4% (inactive) | 22% (inactive)
